From PubChem BioAssay AID2330 (Broad Institute, 2010)
Among all 37,000 compounds or so, about 2,800 (7.6%) were called active. Not shown: some 1% with an inconclusive outcome. What follows is part of a selection rich in actives, with near analogues and random picks from the rest. Unmarked numbers belong to inactive results. No stated cut-off is given here; in the data, active means inhibition above about 80%; inconclusive means no clear call, values can overlap the other calls; inactive means below that.

Assay: NOMO-1 AML cell viability reduction, primary screen, STK33 inhibitor project, CellTiter-Glo luminescence (AID 2330)
Settings: NOMO-1 AML viability, 72 h, hits give high values, concentration not given here

Compound	inhibition
C[C@@H]1CN([C@@H](C)CO)C(=O)c2cccc(NC(=O)C3CC3)c2O[C@@H]1CN(C)Cc1ccccc1	4.47%
CC(=O)N[C@@H](C(=O)O[C@H]1CCC(C)(C)[C@@H]2CCC3=C(COC3=O)[C@@]12C)C(C)C	25.2%
COc1cc(-c2coc3cc(O[C@@H]4O[C@H](CO)[C@@H](O)[C@H](O)[C@H]4O)c(OC)c(O)c3c2=O)cc(O)c1OC	-24%
CC(C)NC(=O)N(C)C[C@@H]1Oc2c(NC(=O)c3nc4ccccc4s3)cccc2C(=O)N([C@H](C)CO)C[C@H]1C	-10.2%
CCOc1cc(S(=O)(=O)NC2CC(C)(C)NC(C)(C)C2)ccc1F	-9.77%
COc1ccc(S(=O)(=O)Nc2cccc3c2O[C@@H](CN(C)S(=O)(=O)c2c(C)noc2C)[C@@H](C)CN([C@H](C)CO)C3=O)cc1	0.67%
CCc1cc(C)cc(OCC(O)Cn2cnc3ccccc32)c1 (stereo unspecified)	50.9%
Cc1noc(C)c1NC(=O)Nc1ccc2c(c1)CC(=O)N([C@H](C)CO)C[C@@H](C)[C@@H](CN(C)Cc1ccc(C(F)(F)F)cc1)O2	25.7%
O=C(NCc1ccccn1)C(=O)Nc1cccc(Cl)c1Cl	-11.7%
COc1cc(/C=C/C(=O)O[C@@H]2O[C@H](CO[C@@H]3O[C@H](CO)[C@@H](O)[C@H](O)[C@H]3O)[C@@H](O)[C@H](O)[C@H]2OC(=O)/C=C/c2cc(OC)c(O)c(OC)c2)cc(OC)c1O	14.7%
Cc1noc(C)c1NC(=O)Nc1ccc2c(c1)C(=O)N([C@@H](C)CO)C[C@H](C)[C@H](CN(C)Cc1ccc(-c3ccccc3)cc1)O2	28.6%
C[C@@H]1CN([C@H](C)CO)C(=O)Cc2cc(NC(=O)Cc3ccccc3)ccc2O[C@H]1CN(C)Cc1ccc(Oc2ccccc2)cc1	13.7%
C/C=C(/C)C(=O)O[C@H]1CC(C)(C)C[C@H]2C3=CCC4[C@@]5(C)CC[C@H](O[C@@H]6O[C@H](C(=O)O)[C@@H](O[C@@H]7O[C@H](CO)[C@H](O)[C@H](O)[C@H]7O[C@@H]7O[C@H](CO)[C@@H](O)[C@H](O)[C@H]7O)[C@H](O)[C@H]6O[C@@H]6O[C@@H](C)[C@H](O)[C@@H](O)[C@H]6O)C(C)(C)C5CC[C@@]4(C)[C@]3(C)[C@@H](O)[C@@H](O)[C@@]12CO (stereo partly specified)	119% (active)
C=C1C(=O)OC2/C=C(\C)CC3C=C(CC/C=C(\C)CCC12)C(=O)O3 (stereo unspecified)	114% (active)
C[C@H]1CN([C@@H](C)CO)C(=O)Cc2cc(NS(=O)(=O)c3ccc(Cl)cc3)ccc2O[C@@H]1CN(C)S(=O)(=O)c1ccccc1	48.5%
C[C@H]1CN([C@@H](C)CO)C(=O)c2cccc(NC(=O)C3CCCCC3)c2O[C@H]1CN(C)C(=O)NC1CCCCC1	-16%
CC1CCC(C(C)C)C(=O)/C1=C\c1ccc(NC(=O)CCC(=O)O)cc1 (stereo unspecified)	10%
C[C@@H]1CN([C@@H](C)CO)C(=O)c2cc(NS(C)(=O)=O)ccc2O[C@H]1CN(C)C(=O)Nc1ccc(F)cc1	37.9%

Compound	inhibition
CC1OC(OC2C(OC3C(O[C@H]4CC[C@@]5(C)C(CC[C@]6(C)C5CC=C5[C@@H]7CC(C)(C)C[C@@H](O)[C@]7(C)CC[C@]56C)C4(C)C)OC(C(=O)O)C(O)C3O)OC(CO)C(O)C2O)C(O)C(O)C1O (stereo partly specified)	25.4%
Cc1cc2c(=O)n(C)c(SCC(=O)c3cc4ccccc4o3)nc2s1	-4.22%
COc1ccc(-c2nnc(SCC(=O)Nc3cccc(SC)c3)n2C)cc1	-20%
CCCCCCc1ccc(O)cc1O	108% (active)
C=C1CCC(C)C(C)(CCC2=CC(OC)OC2=O)C/C=C\C=C\1C(=O)O (stereo unspecified)	9.74%
Cc1cc(C(=O)Nc2cccc3c2O[C@@H](CN(C)Cc2ccc(C(=O)Nc4ccccc4N)cc2)[C@H](C)CN([C@@H](C)CO)C3=O)n(C)n1	89.1% (active)
Cc1ccc(S(=O)(=O)N(C)C[C@H]2Oc3ccc(NC(=O)C4CC4)cc3C(=O)N([C@H](C)CO)C[C@H]2C)cc1	32.5%
Cc1ccc(NC(=O)COc2ccccc2C)c([N+](=O)[O-])c1	-19.4%
N#Cc1c(NC(=O)CCn2cnc3ccccc3c2=O)sc2c1CCCC2	27.7%
Cc1cc(=O)[nH]c(SCC(=O)Nc2cccc3ccccc23)n1	-1.97%
CCOC(=O)c1nnn2c3ccccc3c(=O)n(C)c12	-3.54%
O=C1C2=C(Nc3ccccc3S(=O)(=O)C2c2ccc(Cl)cc2)c2ccccc21 (stereo unspecified)	121% (active)
C[C@H](CO)N1C[C@H](C)[C@@H](CN(C)S(C)(=O)=O)Oc2c(NC(=O)c3ccc(-c4nccs4)cc3)cccc2C1=O	3.98%
Cc1ccc(S(=O)(=O)N(C)C[C@@H]2Oc3ccc(NS(=O)(=O)c4c(C)noc4C)cc3CC(=O)N([C@H](C)CO)C[C@H]2C)cc1	-13.6%
CC1(C)CC[C@@]2(C(=O)O)C(C1)C1=CCC3[C@@]4(C)CC[C@H](O)C(C)(C)C4CC[C@@]3(C)[C@]1(C)C[C@H]2O (stereo partly specified)	108% (active)
CC1(C)C2CC[C@]3(C)C(C(=O)C=C4[C@@H]5C[C@@](C)(C(=O)O)CC[C@]5(C)CC[C@]43C)[C@@]2(C)CC[C@@H]1O (stereo partly specified)	63.8%
CC1(C)CC[C@]2(C(=O)O)CC[C@]3(C)C(=CCC4[C@@]5(C)CC[C@H](OC6O[C@H](CO)[C@@H](O)[C@H](O[C@@H]7O[C@H](CO)[C@@H](O)[C@H](O)[C@H]7O)[C@H]6O)C(C)(C)C5CC[C@]43C)[C@@H]2C1 (stereo partly specified)	119% (active)
O=C(CSc1nnc(-c2ccncc2)n1-c1ccc(Cl)cc1)Nc1ccc(C(=O)O)cc1	-34.2%
